# The supplement of paper PMC13380429
# Values without a mark were called inactive.
# Test system: Vero E6 infected with SARS-CoV-2
# Test: inhibition of SARS-CoV-2 cytopathic effect; higher = more antiviral protection, active = above 15
# Conditions: 48 h
SMILES,inhibition of SARS-CoV-2 cytopathic effect (1 nM),inhibition of SARS-CoV-2 cytopathic effect (8.33 nM),inhibition of SARS-CoV-2 cytopathic effect (100 nM),inhibition of SARS-CoV-2 cytopathic effect (833.33 nM),inhibition of SARS-CoV-2 cytopathic effect (10000 nM)
C[N@+]1(CC2CC2)CC[C@]23c4c5ccc(O)c4O[C@H]2C(=O)CC[C@@]3(O)[C@H]1C5 [methylnaltrexone],1.92%,-0.19%,1.95%,1.11%,1.64%
CC(CCc1ccccc1)NCC(O)c1ccc(O)c(C(N)=O)c1 (stereo not given) [labetalol],-0.33%,0.13%,0.47%,0.67%,-2.41%
C=CCc1ccc(O)c(-c2cc(CC=C)ccc2O)c1 [magnolol],-1.26%,1.55%,1.32%,-2.87%,-1.19%
COc1nc(C)cnc1NS(=O)(=O)c1cccnc1-c1ccc(-c2nnco2)cc1 [zibotentan],-2.02%,-0.17%,-0.98%,-3.56%,-1.47%
OC1(c2ccc(Cl)c(C(F)(F)F)c2)CCN(CCCC(c2ccc(F)cc2)c2ccc(F)cc2)CC1 [penfluridol],-1.2%,2.8%,1.5%,-2.41%,33.9% (active)
O=C(O)[C@H](CC(=O)N1C[C@H]2CCCC[C@H]2C1)Cc1ccccc1 [mitiglinide],-0.3%,-1.42%,-1.04%,-1.17%,1.67%
O=C(NCC1(N2CCN(c3ccccc3)CC2)CCOCC1)c1cccnc1Sc1ccccc1,-0.72%,1.47%,1%,-2.18%,0.86%
CN(C)CC[C@@H](c1ccc(Cl)cc1)c1ccccn1 [chlorphenamine],0.315%,1.98%,-0.53%,0.17%,-5.02%
C#CC[C@H](c1nc2cc(Cl)ccc2c(=O)n1Nc1ccccc1)N(CCCN)C(=O)c1cccc(Cl)c1F,-0.8%,-0.99%,0.22%,1.38%,-9.07%
c1ccc(C2CC2)c(OCC2=NCCN2)c1 [cirazoline],-0.75%,0.31%,-8.08%,0.87%,-3.99%
C[C@H](Nc1cc2c(-c3ccc4c(c3)OCO4)noc2cn1)c1ccccc1,0.3%,-0.01%,-0.1%,-0.91%,-1.26%
O=C(O)CCCC[C@@H]1CCSS1 [thioctic-acid],0.04%,-0.43%,-1.56%,1.13%,-3.32%
C=C1CC[C@H](O)C/C1=C/C=C1\CCC[C@]2(C)[C@@H]([C@H](C)/C=C/[C@H](C)C(C)C)CC[C@@H]12 [ergocalciferol],0.88%,0.86%,0.95%,0.55%,0.72%
c1cc(OCCN2CCCCC2)cc(-c2n[nH]c3ccc(-c4nnc[nH]4)cc23)c1,-0.48%,-0.97%,-0.96%,3.62%,3.74%
C[C@@H](c1nc(-c2ccc(C#N)cc2)cs1)[C@](O)(Cn1cncn1)c1ccc(F)cc1F [ravuconazole],-0.11%,-0.67%,-0.09%,-0.86%,0.29%
COc1cc(S(C)(=O)=O)ccc1Nc1nc2ccc(-c3ccc(NC(=O)[C@H](C)c4ccc(F)cc4)cc3)cn2n1,0.71%,-3.05%,0.88%,-5.66%,-4.51%
CN1C(C(=O)Nc2ccccn2)=C(O)c2sc(Cl)cc2S1(=O)=O [lornoxicam],-2.9%,-0.66%,-1.36%,0.9%,-0.69%
Cn1c(=O)c2[nH]cnc2n(C)c1=O [aminophylline],-0.89%,-0.66%,-1.42%,-0.87%,-0.09%
C[C@]12CC[C@@H]3c4ccc(O)cc4CC[C@H]3[C@@H]1C[C@@H](O)[C@@H]2O [estriol],2.04%,1.38%,-1.95%,-1.63%,-0.19%
C#C[C@]1(O)C=C[C@H]2[C@@H]3CCC4=CC(=O)CC[C@@H]4[C@H]3CC[C@@]21CC [gestodene],0.01%,1.99%,-0.48%,-1.22%,1.3%

SMILES,inhibition of SARS-CoV-2 cytopathic effect (1 nM),inhibition of SARS-CoV-2 cytopathic effect (8.33 nM),inhibition of SARS-CoV-2 cytopathic effect (100 nM),inhibition of SARS-CoV-2 cytopathic effect (833.33 nM),inhibition of SARS-CoV-2 cytopathic effect (10000 nM)
CC1(C)CC[C@]2(C(=O)O)CC[C@]3(C)C(=CC[C@@H]4[C@@]5(C)CC[C@H](O)C(C)(C)[C@@H]5CC[C@]43C)[C@@H]2C1 [oleanolic-acid],-0.65%,-0.09%,0.47%,-0.94%,-0.53%
Fc1ccc(-c2c3cccc(C(F)(F)F)c3nn2Cc2ccc(F)cc2Cl)cc1,-0.96%,-3.42%,2.69%,-1.23%,2.25%
C[C@@H]1CN(CC(=O)Nc2ccc3c(c2)Cc2cccc(-c4cc(=O)cc(N5CCOCC5)o4)c2S3)C[C@H](C)O1,-2.04%,0.24%,2.16%,2.87%,35.7% (active)
O=C(COc1ccc(C(=O)c2ccccc2)cc1)NC1CCN(Cc2ccccc2)CC1 [adiporon],-2.19%,-0.76%,0.29%,0.19%,-1.05%
O=C(Nc1cc(C(F)(F)F)cc(C(F)(F)F)c1)c1cnc(Cl)nc1C(F)(F)F,0.53%,-0.29%,0.4%,-4.18%,-13.9%
COc1ccc(NS(=O)(=O)c2ccc(/N=N/c3ccc(O)c(C(=O)O)c3)cc2)nn1 [salazodine],0.92%,3.48%,1.53%,-1.71%,-1.01%
O=C(CN1CCNCC1)NC1CCCCC1 [esaprazole],-1.96%,-1.47%,-0.45%,-0.95%,-1.46%
CN(C)CCC(c1ccccc1)c1ccccn1 (stereo not given) [pheniramine],-0.78%,3.08%,0.29%,2.25%,-0.28%
NC(=O)[C@@H]1CC[C@@H]2CN1C(=O)N2OS(=O)(=O)O [avibactam],-1.08%,0.92%,-0.14%,0.95%,1.7%
COc1ccc2ccc(=O)oc2c1CC=C(C)C [osthol],2.39%,6.22%,1.91%,3.87%,2.49%
CC(C)(OCc1nn(Cc2ccccc2)c2ccccc12)C(=O)O [bindarit],-0.08%,-0.77%,0.47%,-2.78%,-0.8%
CC(NC(C)(C)C)C(=O)c1cccc(Cl)c1 (stereo not given) [bupropion],1.88%,2.11%,-0.69%,-0.93%,-2.06%
Cc1ccc(Cl)c(OC[C@H](O)CNC(C)C)c1 [1-(2-chloro-5-methylphenoxy)-3-(isopropylamino)-2-propanol],0.19%,-0.3%,-0.68%,0.3%,-2.47%
COc1cc(N)c(Cl)cc1C(=O)CCC1CCN(CCNS(C)(=O)=O)CC1,-0.46%,-0.03%,0.79%,0.95%,-0.74%
CC(C)(Oc1ccc(CCNC(=O)c2ccc(Cl)cc2)cc1)C(=O)O [bezafibrate],-1.42%,0.91%,-1.38%,0.02%,-0.38%
CC(=O)Nc1ccc(C(=O)Nc2ccccc2N)cc1 [tacedinaline],1.04%,1.48%,-0.39%,-3.01%,-1.74%
O=C(O)CC[C@H]1CC[C@@](c2cc(F)ccc2F)(S(=O)(=O)c2ccc(Cl)cc2)CC1,-2.65%,-0.66%,-4.1%,-7.63%,-8.12%
CN(C)CCCC(=O)Nc1ccc(C(=O)Nc2cccc(Nc3ncc(Cl)c(-c4c[nH]c5ccccc45)n3)c2)cc1,1%,-3.04%,-1.78%,-0.35%,-3.93%
CC1=C(C(=O)O)N2C(=O)[C@@H](NC(=O)[C@H](N)C3=CCC=CC3)[C@H]2SC1 [cephradine],0.46%,-1.94%,-0.29%,0.485%,-2.73%
